The record followed here is PubChem BioAssay (EPA / NIEHS).

Molecules are shown by their SMILES. Results filed as inconclusive are left out. Active and inactive are the calls of the source. Rule for the calls, unless noted: active = hit-call score of the fitted dose curve at least 0.9, where 1 is the maximum; inactive = score below 0.9.

Assay [1] in a line: ACEA_ER_80hr: ACEA Biosciences xCELLigence Real-Time Cell Analysis on Estrogen Receptor Agonism for Proliferation (AID 2282667; active = hit-call score of the fitted dose curve at least 0.9, where 1 is the maximum). Particulars: T47D proliferation, impedance (xCELLigence), 80 h. The essentials:
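T-47D cells monitored by electrical impedance (xCELLigence) with compound present throughout; 80 h timepoint, positive-direction fitting versus DMSO. Eight-point 1:4 dilutions from 100 uM final, duplicate plates.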

Assay [2] is described as follows: APR_HepG2_CellCycleArrest_24hr: Apredica 24-hour HepG2 Assay for Cell Cycle Arrest (AID 2282905).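 Note: cell cycle arrest scored as ratio of 2N to 4N nuclear DNA content.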 Particulars: imaging, actives raise or lower the signal. In outline:
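Cell cycle arrest is scored from nuclear DNA content measured by high-content imaging of Hoechst 33342-stained HepG2 cells following 24-hour treatment at ten concentrations up to 200 uM, with DMSO as baseline.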

A short description of assay [3]: APR_HepG2_NuclearSize_24hr: Apredica 24-hour HepG2 Assay for Nuclear Size (AID 2282907). Conditions: high-content imaging, actives raise or lower the signal. In outline:
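Compounds in DMSO (final 0.5%) were added to human HepG2 hepatoma cells at ten concentrations up to 200 uM for 24 hr. Fixed nuclei were stained with Hoechst 33342, and nuclear diameter was quantified from automated images.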

Assay [4] is described as follows: APR_HepG2_CellLoss_24hr: Apredica 24-hour HepG2 Assay for Cell Loss (AID 2282908).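 For AC50: fit in both directions so a hit may be cell loss or gain.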 Particulars: high-content imaging. In outline: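 Cell number is quantified by fluorescence imaging of Hoechst 33342-stained nuclei following dosing at 0.39–200 uM in 0.5% DMSO. Curves are fitted in both directions from the DMSO baseline.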
A short description of assay [5]: APR_HepG2_MicrotubuleCSK_24hr: Apredica 24-hour HepG2 Assay for Microtubule CSK Stabilty (AID 2282909). Particulars: HepG2 microtubule cytoskeleton imaging, actives raise or lower the signal. The essentials: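 Steps: dose HepG2 for 24 h (0.39–200 uM, 0.5% DMSO); fix 30 min in 3.7% formaldehyde at room temperature; permeabilize; stain alpha-tubulin 60 min; image microtubule cytoskeleton at 20x. Signal change fitted in both directions relative to DMSO.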

Assay [6] is described as follows: APR_HepG2_MitoticArrest_24hr: Apredica 24-hour HepG2 Assay for Mitotic Arrest (AID 2282910). Conditions: high-content imaging, actives raise or lower the signal. In outline: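 Compounds are dosed onto HepG2 cells across ten concentrations up to 200 uM for 24 hr. Cells are then fixed in 3.7% formaldehyde, permeabilised, and labelled for phospho-histone H3 and nuclei; images are scored by cell cycle analysis and fitted bidirectionally relative to DMSO.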

Assay [7] in a line: APR_HepG2_MitoMembPot_24hr: Apredica 24-hour HepG2 Assay for Mitochondrial Membrane Potential (AID 2282911). Conditions: imaging, actives raise or lower the signal. In outline:
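HepG2 cells exposed 24 h to 0.39–200 uM compounds in duplicate, 0.5% v/v DMSO final. MitoTracker Red CMXRos 250 nM loaded 30 min before formaldehyde fixation; high-content imaging at 20x, bidirectional fit versus DMSO.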

The nature of assay [8]: APR_HepG2_MitoMass_24hr: Apredica 24-hour HepG2 Assay for Mitochondrial Mass (AID 2282912). Particulars: high-content imaging, actives raise or lower the signal. The essentials: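 The liver line HepG2 was dosed in duplicate across a 0.39–200 uM series, with final DMSO held at 0.5% v/v, and harvested at 24 hr. High-content imaging measured mitochondrial dye staining.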
The nature of assay [9]: APR_HepG2_p53Act_24hr: Apredica 24-hour HepG2 Assay for p53 Activation (AID 2282913).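 Note: p53 protein immunofluorescence averaged per cell in HepG2 with Hoechst nuclei.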 Conditions: high-content imaging, actives raise or lower the signal. The essentials: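 HepG2 cells exposed 24 h to compounds at 0.39–200 uM in duplicate, 0.5% v/v DMSO final; fixed, permeabilized, stained with anti-p53 antibody and Hoechst 33342; fluorescence imaging; bidirectional curve fit versus DMSO.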

A short description of assay [10]: APR_HepG2_CellCycleArrest_72hr: Apredica 72-hour HepG2 Assay for Cell Cycle Arrest (AID 2282914). Conditions: high-content imaging, actives raise or lower the signal. In outline:
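HepG2 cells exposed 72 h in duplicate to 0.39–200 uM compound, 0.5% DMSO final. Formaldehyde-fixed, Hoechst 33342-stained nuclei imaged at 20x, six fields per well; DNA content per valid cell quantified by cell-cycle image analysis, bidirectional fit versus DMSO.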

A short description of assay [11]: APR_HepG2_CellLoss_72hr: Apredica 72-hour HepG2 Assay for Cell Loss (AID 2282915). Particulars: high-content imaging. The essentials:
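Cell number comes from Hoechst 33342-labelled nuclei, imaged at 20x after 3.7% formaldehyde fixation. Dosing was 0.39–200 uM, ten concentrations in duplicate, 0.5% DMSO final, for 72 h. Bidirectional fit relative to DMSO baseline.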

A short description of assay [12]: APR_HepG2_P-H2AX_72hr: Apredica 72-hour HepG2 Assay for H2AX Phosphorylation (AID 2282916).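 Note: phospho-histone H2A.x immunostain intensity per cell marking DNA damage.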 Conditions: imaging, actives raise or lower the signal. The essentials: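 Following 72 hr treatment with 0.39–200 uM compound, HepG2 cells were formaldehyde-fixed, permeabilized and stained for phospho-H2A.x; signal was measured by high-content imaging and fitted bidirectionally against DMSO controls.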

Assay [13] can be described thus: APR_HepG2_MitoMembPot_72hr: Apredica 72-hour HepG2 Assay for Mitochondrial Membrane Potential (AID 2282917). Conditions: imaging, actives raise or lower the signal. In outline: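 Membrane potential read by MitoTracker Red CMXRos (250 nM, 30 min, pre-fixation) fluorescence imaging of HepG2 after 72 hr exposure. Ten concentrations, 0.39–200 uM, duplicate wells, 0.5% DMSO; fitted in both directions against DMSO baseline.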

Assay [14] is described as follows: APR_HepG2_MitoticArrest_72hr: Apredica 72-hour HepG2 Assay for Mitotic Arrest (AID 2282918). Particulars: high-content imaging, actives raise or lower the signal. The essentials:
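HepG2 cells treated 72 h at 0.39–200 uM, 0.5% DMSO final; formaldehyde-fixed, stained with Hoechst 33342 and phospho-histone H3 antibody, imaged by high-content fluorescence; bidirectional fit versus DMSO.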

Assay [15] in a line: APR_HepG2_MicrotubuleCSK_72hr: Apredica 72-hour HepG2 Assay for Microtubule CSK Stabilty (AID 2282919). Particulars: HepG2 microtubule cytoskeleton, high-content imaging, actives raise or lower the signal. In outline:
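Read-out is tubulin fluorescence intensity from high-content imaging of HepG2 cells, with nuclei identified by Hoechst 33342. Treatment lasts 72 h at 0.39–200 uM, and curves are fitted bidirectionally against the DMSO negative control.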

Assay [16] in a line: APR_HepG2_P-H2AX_24hr: Apredica 24-hour HepG2 Assay for H2AX Phosphorylation (AID 2282920). Conditions: high-content imaging, actives raise or lower the signal. The essentials:
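HepG2 cells dosed 24 h at 0.39–200 uM (10 points, duplicate, 0.5% DMSO final). Formaldehyde-fixed and permeabilized, then immunostained for phospho-H2A.x with Hoechst. Fluorescence quantified by high-content imaging, fitted bidirectionally versus DMSO.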

The nature of assay [17]: APR_HepG2_StressKinase_72hr: Apredica 72-hour HepG2 Assay for Stress Kinase (AID 2282921). Particulars: HepG2 stress kinase (phospho-c-Jun) imaging, actives raise or lower the signal. In outline: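 Fluorescence intensity of Cy3-tagged anti-phospho-c-Jun antibody, quantified per cell from Hoechst-defined nuclei across six images per well, served as the read-out following 72 h exposure (0.39–200 uM, 0.5% v/v DMSO).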

Assay [18] is described as follows: APR_HepG2_p53Act_72hr: Apredica 72-hour HepG2 Assay for p53 Activation (AID 2282923).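 Note: average cellular p53 protein immunofluorescence intensity in HepG2 cells.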 Conditions: high-content imaging, actives raise or lower the signal. The essentials: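 HepG2 monolayers receive test compounds in duplicate at ten concentrations (0.39 through 200 uM) for 72 hr. They are then formaldehyde-fixed, antibody-labelled for p53, Hoechst-stained and imaged, with activity fitted bidirectionally versus DMSO.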

Assay [19] can be described thus: APR_HepG2_MitoMass_72hr: Apredica 72-hour HepG2 Assay for Mitochondrial Mass (AID 2282924).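 Note: MitoTracker Red CMXRos stain intensity per cell imaged as mitochondrial mass.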 Particulars: high-content imaging, actives raise or lower the signal. In outline: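 HepG2, 72 hr cmpd, 10 conc 0.39–200 uM in dup, DMSO 0.5% v/v. MitoTracker Red CMXRos 250 nM 30 min pre-fix; formaldehyde 3.7% fix 30 min RT. HCS imaging, gain/loss fit vs DMSO.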
Assay [20] can be described thus: APR_HepG2_StressKinase_24hr: Apredica 24-hour HepG2 Assay for Stress Kinase (AID 2282922). Conditions: HepG2 stress kinase (phospho-c-Jun) imaging, actives raise or lower the signal. In outline:
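HepG2, 24 hr dosing, 0.39–200 uM in duplicate, 0.5% DMSO; formaldehyde fix (3.7%), 0.5% Triton X-100; anti-phospho-c-Jun + Cy3 secondary, Hoechst counterstain; ArrayScan imaging; bidirectional curve fit vs DMSO baseline.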

On to `C=C(C)C(=O)OCCC(F)(F)C(F)(F)C(F)(F)C(F)(F)C(F)(F)C(F)(F)F`, for which the compound was called inactive in assay [1], in assay [2], in [3], in assay [4], in assay [5] and in assay [6]. In addition, the result in assay [7], in assay [8], in assay [9], in assay [10], in [11] and in [12] was inactive. Moreover, the compound was called inactive in assay [13], in assay [14], in [15], in [16], in [17] and in assay [18]. For the same compound, in assay [19], the compound was classed as inactive.
As for `COc1ccc([N+](=O)[O-])cc1N`, the call in assay [1], in [2], in [3], in [4], in [5] and in [6] was inactive. Besides, the result in assay [7], in [8], in assay [9], in assay [10], in assay [11] and in assay [12] was inactive. In addition, the compound was classed as inactive in assay [13], in assay [14], in assay [15], in assay [16], in assay [17] and in assay [20]. Further, the result in assay [18] and in assay [19] was inactive.
As to `CCCCCCCCCCCCCCCS(=O)(=O)Oc1ccccc1`, the call in assay [1], in assay [2], in assay [3], in assay [4], in assay [5] and in assay [6] was inactive. Further, the outcome in assay [7], in assay [8], in assay [9], in assay [10], in assay [11] and in assay [12] was inactive. For the same compound, the outcome in assay [13], in assay [14], in assay [15], in assay [16], in assay [17] and in assay [18] was inactive. Moreover, in assay [19], the result was inactive.
For the compound `CCCCCCC(=O)O`, the call in assay [1], in assay [2], in assay [3], in assay [4], in assay [5] and in assay [6] was inactive. The result in [7], in [8], in [9], in [10], in assay [11] and in assay [12] was inactive. In addition, the compound was classed as inactive in assay [13], in assay [14], in assay [15], in assay [16], in [17] and in assay [18]. The call in [19] was inactive.
One may read the AC50 as the midpoint of the concentration-response curve, whichever way the signal moves. As to `Cc1oc(-c2ccccc2)nc1CCOc1ccc(C[C@H](Nc2ccccc2C(=O)c2ccccc2)C(=O)O)cc1`, the compound was called inactive in assay [1], in [2], in [3], in assay [5], in [8] and in assay [15]. Also, the compound was classed as inactive in assay [17], in assay [20] and in [19]. For the same compound, the AC50 is 84.9 µM (active) in assay [4]; 84.9 µM (active) in assay [6]; 109 µM (active) in [7]; 107 µM (active) in [9]; 82.7 µM (active) in assay [10]; 53.3 µM (active) in assay [11]. The AC50 is 59 µM (active) in assay [12]; 120 µM (active) in assay [13]; 67.8 µM (active) in assay [14]; 81.7 µM (active) in assay [16]; 95.7 µM (active) in [18].
Turning to `CCCCC(CC)COC(=O)CCCCC(=O)OCC(CC)CCCC` (stereo unspecified), the outcome in [1], in [2], in [3], in assay [4], in assay [6] and in assay [7] was inactive. Besides, the call in [8], in assay [9], in [10], in assay [11], in assay [12] and in [13] was inactive. Moreover, the call in [14], in assay [15], in assay [16], in assay [17], in [20] and in assay [18] was inactive. The call in assay [19] was inactive.
